# Read-outs that look alike come from different tables or passages of the source.
# Tests used:
# [1] = system: PDGFRB; settings: read-out: apparent Kd, n = 1
# [2] = system: PRKAA1; settings: read-out: apparent Kd, n = 1
substance,measurement,setting,value
Lestaurtinib,potency estimated from few doses,"[1]; compound concentrations:100 nM and 1000 nM (sheet 'Lestaurtinib' of Supplementary Table 1),run:Lestaurtinib_02407_R3,Plate:MR005",428 nM
same,potency estimated from few doses,"[1]; compound concentrations:100 nM and 1000 nM (sheet 'Lestaurtinib' of Supplementary Table 1),run:Lestaurtinib_02437_R2,Plate:MR007",717 nM
same,potency estimated from few doses,"[1]; compound concentrations:100 nM and 1000 nM (sheet 'Lestaurtinib' of Supplementary Table 1),run:Lestaurtinib_02437_R3,Plate:MR007",1300 nM
same,potency estimated from few doses,"[1]; compound concentrations:100 nM and 1000 nM (sheet 'Lestaurtinib' of Supplementary Table 1),run:Lestaurtinib_02438_R2,Plate:MR008",2020 nM
same,potency estimated from few doses,"[1]; compound concentrations:100 nM and 1000 nM (sheet 'Lestaurtinib' of Supplementary Table 1),run:Lestaurtinib_02438_R3,Plate:MR008",1360 nM
same,potency estimated from few doses,"[1]; compound concentrations:100 nM and 1000 nM (sheet 'Lestaurtinib' of Supplementary Table 1),run:Lestaurtinib_02443_R1,Plate:MR009",1570 nM
same,potency estimated from few doses,"[1]; compound concentrations:100 nM and 1000 nM (sheet 'Lestaurtinib' of Supplementary Table 1),run:Lestaurtinib_02443_R3,Plate:MR009",279 nM
same,potency estimated from few doses,"[1]; compound concentrations:100 nM and 1000 nM (sheet 'Lestaurtinib' of Supplementary Table 1),run:Lestaurtinib_02473_R1,Plate:MR010",982 nM
same,potency estimated from few doses,"[1]; compound concentrations:100 nM and 1000 nM (sheet 'Lestaurtinib' of Supplementary Table 1),run:Lestaurtinib_02487_R1,Plate:MR012",998 nM
same,potency estimated from few doses,"[1]; compound concentrations:100 nM and 1000 nM (sheet 'Lestaurtinib' of Supplementary Table 1),run:Lestaurtinib_02496_R1,Plate:MR013",1610 nM
same,potency estimated from few doses,"[1]; compound concentrations:100 nM and 1000 nM (sheet 'Lestaurtinib' of Supplementary Table 1),run:Lestaurtinib_02496_R3,Plate:MR013",1530 nM
same,potency estimated from few doses,"[1]; compound concentrations:100 nM and 1000 nM (sheet 'Lestaurtinib' of Supplementary Table 1),run:Lestaurtinib_02566_R2,Plate:MR014",1700 nM
same,potency estimated from few doses,"[1]; compound concentrations:100 nM and 1000 nM (sheet 'Lestaurtinib' of Supplementary Table 1),run:Lestaurtinib_02566_R3,Plate:MR014",1620 nM
same,potency estimated from few doses,"[1]; compound concentrations:100 nM and 1000 nM (sheet 'Lestaurtinib' of Supplementary Table 1),run:Lestaurtinib_02577_R1,Plate:MR016",1800 nM
same,potency estimated from few doses,"[1]; compound concentrations:100 nM and 1000 nM (sheet 'Lestaurtinib' of Supplementary Table 1),run:Lestaurtinib_02584_R1,Plate:MR017",1790 nM
same,potency estimated from few doses,"[1]; compound concentrations:100 nM and 1000 nM (sheet 'Lestaurtinib' of Supplementary Table 1),run:Lestaurtinib_02584_R2,Plate:MR017",1590 nM
same,potency estimated from few doses,"[1]; compound concentrations:100 nM and 1000 nM (sheet 'Lestaurtinib' of Supplementary Table 1),run:Lestaurtinib_02584_R3,Plate:MR017",1990 nM
same,potency estimated from few doses,"[1]; compound concentrations:100 nM and 1000 nM (sheet 'Lestaurtinib' of Supplementary Table 1),run:Lestaurtinib_02601_R1,Plate:MR018",1820 nM
same,potency estimated from few doses,"[1]; compound concentrations:100 nM and 1000 nM (sheet 'Lestaurtinib' of Supplementary Table 1),run:Lestaurtinib_02601_R2,Plate:MR018",1400 nM
same,potency estimated from few doses,"[1]; compound concentrations:100 nM and 1000 nM (sheet 'Lestaurtinib' of Supplementary Table 1),run:Lestaurtinib_02601_R3,Plate:MR018",1970 nM
same,potency estimated from few doses,"[1]; compound concentrations:100 nM and 1000 nM (sheet 'Lestaurtinib' of Supplementary Table 1),run:Lestaurtinib_02724_R2,Plate:MR021",749 nM
same,potency estimated from few doses,"[1]; compound concentrations:100 nM and 1000 nM (sheet 'Lestaurtinib' of Supplementary Table 1),run:Lestaurtinib_02741_R1,Plate:MR023",1370 nM
same,potency estimated from few doses,"[1]; compound concentrations:100 nM and 1000 nM (sheet 'Lestaurtinib' of Supplementary Table 1),run:Lestaurtinib_02741_R2,Plate:MR023",1340 nM
same,potency estimated from few doses,"[1]; compound concentrations:100 nM and 1000 nM (sheet 'Lestaurtinib' of Supplementary Table 1),run:Lestaurtinib_02741_R3,Plate:MR023",1830 nM
same,potency estimated from few doses,"[1]; compound concentrations:100 nM and 1000 nM (sheet 'Lestaurtinib' of Supplementary Table 1),run:Lestaurtinib_02768_R3,Plate:MR028",1580 nM
same,potency estimated from few doses,"[1]; compound concentrations:100 nM and 1000 nM (sheet 'Lestaurtinib' of Supplementary Table 1),run:Lestaurtinib_02795_R1,Plate:MR022",1320 nM
same,potency estimated from few doses,"[1]; compound concentrations:100 nM and 1000 nM (sheet 'Lestaurtinib' of Supplementary Table 1),run:Lestaurtinib_02795_R3,Plate:MR022",1600 nM
same,potency estimated from few doses,"[1]; compound concentrations:100 nM and 1000 nM (sheet 'Lestaurtinib' of Supplementary Table 1),run:Lestaurtinib_02802_R1,Plate:MR029",1590 nM
same,potency estimated from few doses,"[1]; compound concentrations:100 nM and 1000 nM (sheet 'Lestaurtinib' of Supplementary Table 1),run:Lestaurtinib_02802_R3,Plate:MR029",1930 nM
same,potency estimated from few doses,"[1]; compound concentrations:100 nM and 1000 nM (sheet 'Lestaurtinib' of Supplementary Table 1),run:Lestaurtinib_02896_R2,Plate:MR030",849 nM
same,potency estimated from few doses,"[1]; compound concentrations:100 nM and 1000 nM (sheet 'Lestaurtinib' of Supplementary Table 1),run:Lestaurtinib_02896_R3,Plate:MR030",573 nM
same,potency estimated from few doses,"[1]; compound concentrations:100 nM and 1000 nM (sheet 'Lestaurtinib' of Supplementary Table 1),run:Lestaurtinib_03172_R1,Plate:MR031",1130 nM
same,potency estimated from few doses,"[1]; compound concentrations:100 nM and 1000 nM (sheet 'Lestaurtinib' of Supplementary Table 1),run:Lestaurtinib_03172_R2,Plate:MR031",754 nM
same,potency estimated from few doses,"[1]; compound concentrations:100 nM and 1000 nM (sheet 'Lestaurtinib' of Supplementary Table 1),run:Lestaurtinib_03252_R1,Plate:MR032",1320 nM
same,potency estimated from few doses,"[1]; compound concentrations:100 nM and 1000 nM (sheet 'Lestaurtinib' of Supplementary Table 1),run:Lestaurtinib_03252_R2,Plate:MR032",970 nM
same,potency estimated from few doses,"[1]; compound concentrations:100 nM and 1000 nM (sheet 'Lestaurtinib' of Supplementary Table 1),run:Lestaurtinib_03260_R1,Plate:MR033",1570 nM
same,potency estimated from few doses,"[1]; compound concentrations:100 nM and 1000 nM (sheet 'Lestaurtinib' of Supplementary Table 1),run:Lestaurtinib_03260_R2,Plate:MR033",1930 nM
same,potency estimated from few doses,"[2]; compound concentrations:100 nM and 1000 nM (sheet 'Lestaurtinib' of Supplementary Table 1),run:Lestaurtinib_02339_R2,Plate:MR001",860 nM
same,potency estimated from few doses,"[2]; compound concentrations:100 nM and 1000 nM (sheet 'Lestaurtinib' of Supplementary Table 1),run:Lestaurtinib_02339_R3,Plate:MR001",1330 nM
same,potency estimated from few doses,"[2]; compound concentrations:100 nM and 1000 nM (sheet 'Lestaurtinib' of Supplementary Table 1),run:Lestaurtinib_02364_R2,Plate:MR002",936 nM
same,potency estimated from few doses,"[2]; compound concentrations:100 nM and 1000 nM (sheet 'Lestaurtinib' of Supplementary Table 1),run:Lestaurtinib_02367_R3,Plate:MR003",951 nM
same,potency estimated from few doses,"[2]; compound concentrations:100 nM and 1000 nM (sheet 'Lestaurtinib' of Supplementary Table 1),run:Lestaurtinib_02381_R1,Plate:MR004",919 nM
same,potency estimated from few doses,"[2]; compound concentrations:100 nM and 1000 nM (sheet 'Lestaurtinib' of Supplementary Table 1),run:Lestaurtinib_02381_R2,Plate:MR004",900 nM

# Reference: paper PMC11062922 (Nature Chemical Biology, 2023)
